# Measured values reported in PubChem BioAssay AID624491 (Broad Institute, 2012).
# Hit rate of the full screen: of about 1,800 compounds, about 1,400 (78%) were called active. Roughly 2% stayed inconclusive and do not appear here. So high a share suggests a set chosen from earlier hits. Not all results are given here. Potency and affinity values are given separately. A number with no mark means an inactive call.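 How the source made its calls: active means fitted curve crossing a set activation limit at or below the highest valid dose tested; inconclusive means flat fit at 30 to 70% activation, or poor fit; inactive means the rest, including signal decreases.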
# Assay: N-linked glycosylation inhibitors, luciferase reporter, dose response, D54 ERlucT cells, luminescence, cherry-picks (AID 624491);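 further: signal gain reflects blocked N-linked glycosylation of a luciferase reporter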
# Details: 24 h, 100% = twice neutral-control luminescence; series mostly up to 19.5 µM; activation (NLG inhibition): at the top concentration
row,SMILES,activation (NLG inhibition)
1,CC(=O)Nc1cccc(-c2ccnc3c2CC(C)(C(=O)NCc2ccc(N(C)C)cc2)O3)c1 (stereo not given),30.5%
2,CC1(C(=O)NCc2ccccc2)Cc2c(-c3ccc4c(c3)OCO4)ccnc2O1 (stereo not given),48.3%
3,O=C(CCl)Nc1cc(-c2ccccc2)nn1-c1ccccc1,-66.9%
4,CCOC(=O)c1c(C)oc2c(F)c(F)c(F)c(F)c2c1=O,-96.3%
5,COc1ccc(S(=O)(=O)Nc2ccc3c(c2)n(C)c(=O)n3C)cc1OC,10.9% [at 5 µM]
6,CCOC(=O)c1c(NC(C)=O)sc2c1CCC(C=O)=C2Sc1ccccc1,14.9% [at 5 µM]
7,CC(=O)Nc1sc(C)c(C)c1C(=O)OCC(=O)Nc1cccc(C)c1,130%
8,COC(=O)c1cc(=O)n(Cc2ccco2)c(=Nc2ccc(F)cc2)s1,1.44%
9,COc1ccc(-c2nc(NC(=O)C3CC(=O)N(c4ccc5c(c4)OCCO5)C3)sc2C)cc1 (stereo not given),38%
10,Cc1cnc(NC(=O)C2CC(=O)N(c3cccc(Cl)c3)C2)s1 (stereo not given),0.274% [at 5 µM]
11,CCOC(=O)C1CCN(S(=O)(=O)Cc2ccccc2)CC1,-4.23% [at 5 µM]
12,CCOC(=O)C1CCN(Cc2cc(Cl)c3ccccc3c2O)CC1,5.3%
13,CCOC(=O)/C=C(\C)Sc1cc(=O)oc2ccccc12,0.993%
14,Cc1ccc(C(=O)Nc2ccc(C(=O)/C=C/c3cccs3)cc2)cc1,14.5%
15,Cc1ccc(OCC(=O)Nc2ccc(NC(=O)c3cccs3)cc2)c(C)c1,602%
16,COc1ccc(Nc2nc(N)c(C(=O)c3ccc(F)cc3)s2)cc1,-4.92%
17,Cc1nn(CC(C)C)c(Cl)c1C(=O)N(c1ccc(Cl)cc1F)S(C)(=O)=O,61.3%
18,C[C@]1(O)CC(=O)C=C[C@H]1Nc1ccccc1,80%
19,COc1cccc(-c2cc(C(=O)Nc3cc(OC)c(OC)c(OC)c3)no2)c1,37.2%
20,COc1cc(NC(=O)N2CCc3nc(NCc4cccc(Oc5ccccc5)c4)ncc3C2)cc(OC)c1OC,33.2%
21,COc1cc2cc(-c3ccc(O)cc3O)nc(C)c2cc1OC,22%
22,COc1ccc(C(=O)n2c(-c3ccco3)nc3ccccc32)cc1,18.1%

row,SMILES,activation (NLG inhibition)
1,CCOC(=O)C(=Cc1ccc(-c2ccsc2C(=O)OC)o1)C(=O)OCC,47.5%
2,CCCN(CCC)S(=O)(=O)c1ccc(C(=O)Nc2nc3c(s2)CCc2ccccc2-3)cc1,88.9%
3,O=C(NC1CCCCC1)c1cccc2c1C(=O)c1ccc(-c3ccc(OC(F)(F)F)cc3)cc1S2(=O)=O,-5.59%
4,CCN(CC)c1cc(C)c2cc(NC(=O)c3ccccc3OC)ccc2n1,52.2%
5,CCOC(=O)c1cc2c(ccn2C)n1CC(=O)N1CCN(c2ccccc2)CC1,8.28%
6,CCOC(=O)c1cc2sccc2n1CC(=O)N1c2ccccc2CC1C (stereo not given),1420%
7,COc1ccc(-n2c(=S)[nH]c3cc(C(=O)NC4CCCCC4)ccc3c2=O)c(OC)c1,29.5%
8,COC(=O)c1ccc2c(=O)n(Cc3ccc(C(=O)NC(C)C)cc3)c(=S)[nH]c2c1,35%
9,CCN1/C(=C/c2ccc3ccccc3[n+]2CC)C=Cc2ccccc21,84%
10,COc1cc(CCC(=O)Nc2nnc(C)s2)cc(OC)c1OC,31.1%
11,Cc1noc2ncnc(Sc3ccc(Cl)cc3)c12,-2.99%
12,Cc1ccc(C)c(N2CCN(c3cnn(-c4nc5ccccc5s4)c(=O)c3Cl)CC2)c1,79.4%
13,COc1ccc(C2NC(=S)NC3=C2CCCC3=C2SCCS2)cc1 (stereo not given),1170%
14,O=C(Cc1csc(Nc2nc(=S)[nH]c3ccccc23)n1)NCc1cccc(Cl)c1,163%
15,CNC(=O)c1cccc2nc3ccccc3nc12,18.8%
16,COc1cc(C2CC(=O)N(c3ccc(C)cc3)C(=O)C2)cc(OC)c1OC,6.21%
17,CC(C)Oc1ccccc1C1CC(=O)Nc2cc3c(cc21)OCO3 (stereo not given),18.1%
18,CCOc1ccccc1C1CC(=O)Nc2cc3c(cc21)OCCO3 (stereo not given),20.7%
19,COc1cc(/C=C(/C(=O)c2cccs2)c2nc3ccccc3[nH]2)cc(OC)c1O,1.08%
20,O=C(N/N=C/c1ccc2c(c1)OCO2)C1COc2ccccc2O1 (stereo not given),24.7%
21,N#Cc1c(NC(=O)/C=C/c2ccco2)sc2c1CCCC2,30.1%
22,COC(=O)C1=C(C(=O)OC)[C@@H]2N(Cc3ccccc3)c3ccccc3[C@@]23C[C@@H](C(=O)OC)N(C(=O)c2cc(C)oc2C)C3=N1,44.3%

row,SMILES,activation (NLG inhibition)
1,CC(C)C1N=C(c2ccc3c(c2)OCO3)CC(c2ccccc2O)N1 (stereo not given),-18.5%
2,CC(=O)c1ccc(OCC(O)CN2CCN(CCN3C(=O)c4cccc5cccc(c45)C3=O)CC2)cc1 (stereo not given),81.5%
3,Cc1ccc(-c2cc(C(F)F)n3ncc(C(=O)N4CCc5ccccc54)c3n2)cc1,39.4%
4,COc1ccc(-c2cc(C(F)F)n3ncc(C(=O)n4ccnc4C)c3n2)cc1,-88.3%
5,CC(=O)N(C(C)=O)n1c(C)nc2sc3c(c2c1=O)CCCC3,-43.7%
6,O=C1/C(=C/c2ccccc2)CCc2ccc(Cl)nc21,-3.41%
7,COc1cccc(-n2c(SCC(=O)NC3CCCCC3)nc3n[nH]c(C)c3c2=N)c1,12.3%
8,NC(=O)c1ccc2c(=O)n3c(-c4cc(Cl)c(N)c(Cl)c4)csc3nc2c1,3.94% [at 5 µM]
9,Cc1ccnc(NC(=O)Nc2ccc3c(c2)N(C)C(=O)CS3)c1,17.6%
10,COC(=O)c1ccc(Oc2cc(C)nc(-n3nc(C)cc3C)n2)cc1,28.5%
11,Cc1ccc2cc3c(N)c4c(C)ccc(C)c4nc3nc2c1,-73.8%
12,Cc1cc(N2CCN(c3ccc([N+](=O)[O-])c4cccnc34)CC2)c2ccccc2n1,247%
13,Cc1ccc(N2C(=O)c3cccc4c([N+](=O)[O-])ccc(c34)C2=O)c2cccnc12,-3.7%
14,Cc1ccc2c(c1)NC(=O)[C@@]1(C)[C@@H](c3ccccc3)[C@H]3COc4ccccc4[C@@H]3N1C2=O,60.2%
15,CCN(CC)c1ccc(/C=C/c2cccc[n+]2C)c(OC)c1,-41.1%
16,O=C(N/N=C/c1ccccn1)c1sc2ccccc2c1Cl,13.7%
17,COc1ccc(C=C(c2nc3ccccc3s2)c2nc3ccccc3s2)cc1O,7.34%
18,CC(=O)Nc1cccc(-c2ccnc3c2CC(C(=O)NCc2ccco2)O3)c1 (stereo not given),-17.9%
19,Nc1nc(-c2ccccn2)nc(N)c1Cc1ccc(Cl)cc1Cl,-18.4%
20,CC(=O)Nc1cccc(-c2ccnc3c2CC(C(=O)NCc2ccc(F)c(F)c2)O3)c1 (stereo not given),8.31%
21,COc1ccc(CNC(=O)C2Cc3c(-c4ccc5c(c4)OCO5)ccnc3O2)cc1OC (stereo not given),28.2%
